Source: PubChem BioAssay AID1159580 (chemical genetic matrix, 2015)
The campaign covered roughly 5,500 compounds. About 2,000 (36%) were called active. Inconclusive results (about 18%) are left out. No stated cut-off is given here; in the data, active means normalized growth mostly below about 0.91 (no sharp cut-off); inconclusive means no clear call, values can overlap the other calls; inactive means mostly above about 0.92. Some of the results follow.

Experiment: chemical genetic growth profiling, strain panel (AID 1159580);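 further: tested at 20 µM; growth read once vehicle control cultures reached saturation at 30 °C; 1 = growth at the plate median or of vehicle wells; lower values mean less growth of the strain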
Conditions: S. cerevisiae deletion strains, growth OD

Measured: normalized growth

COc1[nH]c2ccc(F)cc2c1C(=O)OCC1CCN(CCNS(C)(=O)=O)CC1
inactive: locus YAL040C, strain CLN3, hits give low values 0.958 | locus YCL061C, strain MRC1 (second series), hits give low values 0.994 | locus YDR150W, strain NUM1, hits give low values 0.986 | locus YDR363W, strain ESC2, hits give low values 0.995 | locus YER002W, strain NOP16, hits give low values 1.01 | locus YGR078C, strain PAC10, hits give low values 1.02 | locus YJR075W, strain HOC1, hits give low values 1.01 | locus YNL153C, strain GIM3, hits give low values 1.01 | locus YNL175C, strain NOP13, hits give low values 1 | locus YNL197C, strain WHI3, hits give low values 1.02 | locus YNL224C, strain SQS1, hits give low values 1.01 | locus YOR083W, strain WHI5 (second series), hits give low values 0.993 | locus YPL241C, strain CIN2, hits give low values 1.01
